Data on three molecules can be found in PubChem BioAssay (NCATS).

Results filed as inconclusive are left out. Calls of active or inactive are those of the source. Unless noted, calls come from the whole dose curve; as a rule, active = well fitted curve in the direction sought with a large enough effect; inconclusive = small, poorly fitted or top-dose-only effect, or another doubt; inactive = no such curve, though single readings can be large; an effect the other way counts as inactive or inconclusive.

The target in assay [1] is Lysosomal acid glucosylceramidase (Homo sapiens) (UniProt P04062). The assay is described as follows: Glucocerebrosidase-p2 (AID 348; in the data active = potency below about 10 µM; note: potency is the fitted concentration of half-maximal effect). The following applies: purified GBA, blue fluorogenic substrate, 40 min. The method in brief:
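Normal human glucocerebrosidase (0.2 nM) with blue fluorogenic substrate (80 uM final) in citrate/phosphate pH 5.9 with 10mM sodium taurocholate, 0.01% tween-20; 40 min RT, NaOH/glycine stop; fluorescence Ex 365/Em 440; AC50 from a titration from 0.6 nM upwards.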

The nature of assay [2]: AP1 Signaling Pathway (AID 357; active = well fitted curve in either direction with a large enough effect, not every such curve was filed as active;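 note: ME-180 reporter cells stimulated with EGF at its EC50 level; % is set by controls: 0 for no effect and ±100 for the full control effect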). The following applies: ME-180 AP-1-bla reporter, EGF-induced, beta-lactamase ratio, 5 h; at 7.69 µM (top of the series) unless noted. Put shortly: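 Titration-series screen for positive or negative modulators of EC50 EGF-induced signaling in ME-180 cells carrying an AP-1-driven beta-lactamase reporter. After 5 hours at 37 degrees Celsius, CCF4 460nm/530nm emission ratio gave %Activity; AC50 values derived.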

Assay [3] deals with Cytochrome P450 1A2 (Homo sapiens) (UniProt P05177). The assay is described as follows: p450-cyp1a2 (AID 410; calls by dose curve; note: potency is the fitted concentration of half-maximal effect;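 for activity change, negative = inhibition: -100% = full effect of reference inhibitor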). The note with it: recombinant CYP1A2, luciferin-ME demethylation, luminescence; series mostly up to 57 µM. Put shortly:
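O-Demethylation of luciferin 6' methyl ether by human CYP1A2 is monitored as luciferase luminescence. Substrate sits at Km (100uM); enzyme is 20nM. Values are scaled to 57 uM furafylline as maximal inhibition.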

Assay [4] is described as follows: NFAT Signaling Pathway (AID 444; active = well fitted curve in either direction with a large enough effect, not every such curve was filed as active;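 note: carbachol stimulus at about its EC50 of 1 µM final; % is set by controls: 0 for no effect and ±100 for the full control effect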). The following applies: Jurkat NFAT-bla M1, carbachol, beta-lactamase ratio, 5 h; at 7.69 µM (top of the series) unless noted. The method in brief: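 Read-out: CCF4 FRET ratio (460 nm/530 nm) after 1 h RT dye loading, used for %activity and AC50 from titration series. Cells: Jurkat NFAT-β-lactamase/M1 line, treated with compound plus 1 uM carbachol for 5 h, 37 °C.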

The nature of assay [5]: Stat Signaling Pathway (AID 446; active = well fitted curve in either direction with a large enough effect, not every such curve was filed as active;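 note: ME-180 cervical cancer cells given 40 pM IL-6 alongside compound; SIE-controlled beta-lactamase reporter measured as 460/530 nm FRET emission ratio; % is set by controls: 0 for no effect and ±100 for the full control effect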). The following applies: ME-180 SIE beta-lactamase reporter, IL-6 stimulated, 5 h; at 7.69 µM (top of the series) unless noted. The method in brief: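 Overnight-plated ME-180 cells bearing a STAT Inducible Element beta-lactamase reporter; 5 h co-exposure to compound and 40 pM IL-6; values normalized to 300 pM IL-6 and 125 nM JAK inhibitor controls.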

In assay [6] the target is Glucocorticoid receptor (Homo sapiens) (UniProt P04150). Put plainly: GR-GFP Redistribution (AID 450;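 active = compounds whose dose series gives a full or clear partial fitted curve of increased nuclear translocation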; note: potency is the fitted concentration of half-maximal effect). The following applies: U2OS GR-GFP nuclear translocation, laser cytometry, 2 h.
The target is the same in assay [7]. The assay is described as follows: GR-EFC Redistribution (AID 451; calls by dose curve; note: potency is the fitted concentration of half-maximal effect). The following applies: CHO-K1 GR-EFC translocation, beta-gal luminescence, 2 h. The method in brief: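 Translocation of GR-ED fusion to nuclear EA restores b-gal, read by luminescence after 1 h room-temperature detection. Engineered CHO-K1 biosensor cells, 1,000/well, exposed 2 h at 37 C to titrations up to 46 uM final.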

Assay [8] addresses Mitogen-activated protein kinase 10 (Mus musculus) (UniProt Q61831). The assay is described as follows: JNK3 AlphaScreen Assay (AID 530; active = well fitted curve in either direction with a large enough effect, not every such curve was filed as active;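 note: kinase came from lysate of stimulated human HepG2 cells; signal reports phosphorylation of biotinylated GST-cJun 1-79 at Ser73 with 10 µM ATP; % is set by controls: 0 for no effect and ±100 for the full control effect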). The note with it: JNK3 lysate, c-Jun phosphorylation; series mostly up to 57.1 µM. The method in brief: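 qHTS titrations with 15 min compound pre-incubation before adding ATP (10 uM final). Read-out: AlphaScreen of Ser73-phosphorylated biotin-GST-cJun using HepG2 lysate JNK3 activated by IL-1β and TNFα.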
(In general: In Alpha technology, singlet oxygen from a donor bead excites a nearby acceptor bead.)

For assay [9], the target named is Cytochrome P450 3A4 (Homo sapiens) (UniProt P08684). Put plainly: qHTS Assay for Activators of Cytochrome P450 3A4 (AID 885). Note: nearly all actives have a fitted effect of over 65% in size. Note: potency is the fitted concentration of half-maximal effect. The note with it: recombinant CYP3A4, Luciferin-PPXE luminescence, 60 min; series mostly up to 57.1 µM. The method in brief:
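Using 20nM recombinant human CYP3A4 in potassium phosphate (200mM), substrate Luciferin-PPXE at 25uM, luminescent luciferin detection followed a 60-min RT NADPH reaction; data scaled to 57 uM ketoconazole.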
In general terms: qHTS replaces the single test concentration by a dilution series.

Assay [10] is described as follows: qHTS Assay for Identification of Small Molecule Agonists for Hypoxia Response Element Signaling Pathway (AID 914; active = well fitted activation curve with a large enough effect in the signal ratio, with a control signal flat, not every such curve was filed as active; the % refers to the signal ratio; note: potency is the fitted concentration of half-maximal effect; for activation: % of control where 0% means no effect). The note with it: ME-180 (cervical carcinoma) HRE-bla reporter, beta-lactamase ratio, CoCl2, 17 h; activation: stronger effect = higher value. Put shortly:
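Compounds in a titration series were added to ME-180 reporter cells alongside an EC50 level of CoCl2. After 17 hours, beta-lactamase activity was read as the 460nm/530nm emission ratio of CCF4, giving AC50 values.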

A short description of assay [11]: qHTS Assay for Lipid Storage Modulators (AID 1519; calls by dose curve). The note with it: Drosophila S3 cells, BODIPY lipid droplet/cell ratio, laser cytometry, cells loaded with oleic acid; for activity change, negative = inhibition: at 57.5 µM (top of the series). Put shortly:
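Cells seeded at 5,000 per well were treated with compounds over a concentration series and loaded with oleic acid (400 uM, as added). Lipid droplet fluorescence (488 nm excitation, 500-530 nm channel) was read by laser-scanning cytometry and normalized to 20 uM Triacsin C.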

The target of assay [12] is Dual specificity protein kinase CLK4 (Homo sapiens) (UniProt Q9HAZ1). The assay is described as follows: qHTS Assay for Inhibitors of CDC-like Kinase 4 (Kinase-Glo Assay) (AID 1770). Note: nearly all actives have a fitted effect of over 65% in size. Note: potency is the fitted concentration of half-maximal effect. The note with it: recombinant Clk4, Kinase-Glo ATP depletion luminescence; series mostly up to 66.7 µM. Put shortly:
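Inhibition was judged from remaining ATP, measured by Ultra-Glo luciferase bioluminescence after Clk4 (25 nM) had acted on RS peptide at 1 uM ATP for 4.5 hours, room temperature.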

The target is the same in assay [13]. Put plainly: qHTS Assay for Inhibitors of CDC-like Kinase 4 (ADP-Glo Assay) (AID 1771). Note: nearly all actives have a fitted effect of over 70% in size. Note: potency is the fitted concentration of half-maximal effect. The following applies: recombinant CLK4, ADP-Glo luminescence; series mostly up to 80 µM. Put shortly:
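Compounds are pin-transferred onto substrate mix (100 uM RS peptide, 1 uM ATP), then 25 nM Clk4 is added. After 1 hr at room temperature, ADP-Glo reagent runs 45 min, detection reagent 30 min, then luminescence is read.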

For assay [14] the target is unchanged. Put plainly: qHTS Assay for Inhibitors of CDC-like Kinase 4 (ADP-FP Assay) (AID 1795). Note: nearly all actives have a fitted effect of over 60% in size. Note: potency is the fitted concentration of half-maximal effect. The note with it: Transcreener ADP fluorescence polarization; series mostly up to 50 µM. Put shortly: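 Inhibition of ADP formation by 6.25 nM Clk4 is measured using 1 uM ATP and 100 uM RS repeat peptide over one hour. Produced ADP displaces a fluorescent tracer from antibody, lowering polarization.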

The target in assay [15] is Ubiquitin carboxyl-terminal hydrolase 1 (Homo sapiens) (UniProt O94782). Put plainly: Inhibitors of USP1/UAF1: Pilot qHTS (AID 504865). Note: nearly all actives have a fitted effect of over 35% in size. Note: potency is the fitted concentration of half-maximal effect. The note with it: purified USP1/UAF1, Ub-rhodamine cleavage fluorescence; series mostly up to 54.9 µM. The method in brief: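 Kinetic fluorescence assay: 1nM USP1/UAF1, 15 min compound preincubation, then 150nM Ub-Rho; 480/540 nm.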
Assay [16] has as its target 3',5'-cyclic-AMP phosphodiesterase 4B (Homo sapiens) (UniProt Q07343). Put plainly: qHTS Assay for Inhibitors of PDE-IV (AID 607; active = well fitted activation curve with a large enough effect in the main read-out, with a control signal flat, not every such curve was filed as active; note: % of control where 0% means no effect). The note with it: HEK293 ACTOne CNG channel cells, membrane potential fluorescence; series mostly up to 22.9 µM. Put shortly:
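Live HEK293 cells with a modified cyclic nucleotide-gated (CNG) channel report intracellular cAMP via membrane-potential dye fluorescence (ex 535/em 590 nm). Endogenous PDE-IV was targeted. Compounds were tested at up to 22.9 uM final; RO 20-1724 100 uM served as control.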

For assay [17], the target named is Cytochrome P450 3A4 (Homo sapiens) (UniProt P08684). The assay is described as follows: qHTS Assay for Inhibitors and Substrates of Cytochrome P450 3A4 (AID 884). Note: % is set by controls: 0 for no effect and ±100 for the full control effect; nearly all actives have a fitted effect of over 50% in size. The note with it: recombinant CYP3A4, Luciferin-PPXE luminescence; series mostly up to 57.1 µM. The method in brief: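 Luminescent readout of luciferin produced by CYP3A4 (20 nM) dealkylation of Luciferin-PPXE, 25 uM (its KM). NADPH-driven reaction ran 60 min at RT after 10 min compound preincubation; data scaled to 57 uM ketoconazole as 100% inhibition.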

The mark [18] stands for this setting: measured here: cell count channel max response.
Where [19] appears, read: measured here: lipid channel max response.

Sequence of Lysosomal acid glucosylceramidase (Homo sapiens) (P04062 whole entry, looked up): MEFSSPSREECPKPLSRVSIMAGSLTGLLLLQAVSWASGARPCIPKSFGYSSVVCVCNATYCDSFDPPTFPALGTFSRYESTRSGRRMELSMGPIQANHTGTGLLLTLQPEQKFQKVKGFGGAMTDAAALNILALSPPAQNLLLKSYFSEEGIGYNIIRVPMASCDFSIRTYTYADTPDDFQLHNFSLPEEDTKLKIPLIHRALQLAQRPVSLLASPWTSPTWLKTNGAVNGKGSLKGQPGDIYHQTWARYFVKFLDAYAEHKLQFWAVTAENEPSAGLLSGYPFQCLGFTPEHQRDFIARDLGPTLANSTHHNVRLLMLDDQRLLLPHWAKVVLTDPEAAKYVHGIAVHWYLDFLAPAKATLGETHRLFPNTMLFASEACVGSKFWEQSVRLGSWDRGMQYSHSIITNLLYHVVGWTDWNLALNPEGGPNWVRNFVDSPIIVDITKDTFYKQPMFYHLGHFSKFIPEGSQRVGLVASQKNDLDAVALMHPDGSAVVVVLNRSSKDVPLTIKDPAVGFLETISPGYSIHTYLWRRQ
Sequence of Cytochrome P450 1A2 (Homo sapiens) (P05177 whole entry, looked up): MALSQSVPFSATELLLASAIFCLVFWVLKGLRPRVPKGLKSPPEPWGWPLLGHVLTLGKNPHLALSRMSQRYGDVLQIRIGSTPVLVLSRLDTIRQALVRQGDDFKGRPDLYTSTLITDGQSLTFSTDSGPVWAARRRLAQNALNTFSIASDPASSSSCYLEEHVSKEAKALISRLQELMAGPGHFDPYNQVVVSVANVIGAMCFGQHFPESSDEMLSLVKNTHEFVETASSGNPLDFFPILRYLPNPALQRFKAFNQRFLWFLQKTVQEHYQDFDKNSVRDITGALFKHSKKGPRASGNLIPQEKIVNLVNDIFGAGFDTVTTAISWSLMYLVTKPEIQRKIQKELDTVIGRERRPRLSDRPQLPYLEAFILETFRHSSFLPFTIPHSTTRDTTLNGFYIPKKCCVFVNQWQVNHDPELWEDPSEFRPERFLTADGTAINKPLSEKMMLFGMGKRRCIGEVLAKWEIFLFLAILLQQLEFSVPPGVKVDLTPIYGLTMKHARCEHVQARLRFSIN
Sequence of Dual specificity protein kinase CLK4 (Homo sapiens) (Q9HAZ1 whole entry, looked up): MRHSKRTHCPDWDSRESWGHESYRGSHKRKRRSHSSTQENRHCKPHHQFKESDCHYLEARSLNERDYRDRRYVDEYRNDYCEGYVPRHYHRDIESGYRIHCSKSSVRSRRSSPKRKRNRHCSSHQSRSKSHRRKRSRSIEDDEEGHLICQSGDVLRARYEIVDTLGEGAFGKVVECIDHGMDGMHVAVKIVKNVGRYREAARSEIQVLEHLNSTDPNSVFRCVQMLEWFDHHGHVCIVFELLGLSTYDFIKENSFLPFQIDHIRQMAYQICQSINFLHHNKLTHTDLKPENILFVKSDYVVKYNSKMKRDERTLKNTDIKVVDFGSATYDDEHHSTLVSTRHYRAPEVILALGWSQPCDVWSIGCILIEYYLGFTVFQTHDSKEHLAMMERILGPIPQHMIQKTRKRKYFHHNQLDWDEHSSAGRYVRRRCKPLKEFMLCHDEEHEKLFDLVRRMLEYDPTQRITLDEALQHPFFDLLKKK
Sequence of Cytochrome P450 3A4 (Homo sapiens) (P08684 whole entry, looked up): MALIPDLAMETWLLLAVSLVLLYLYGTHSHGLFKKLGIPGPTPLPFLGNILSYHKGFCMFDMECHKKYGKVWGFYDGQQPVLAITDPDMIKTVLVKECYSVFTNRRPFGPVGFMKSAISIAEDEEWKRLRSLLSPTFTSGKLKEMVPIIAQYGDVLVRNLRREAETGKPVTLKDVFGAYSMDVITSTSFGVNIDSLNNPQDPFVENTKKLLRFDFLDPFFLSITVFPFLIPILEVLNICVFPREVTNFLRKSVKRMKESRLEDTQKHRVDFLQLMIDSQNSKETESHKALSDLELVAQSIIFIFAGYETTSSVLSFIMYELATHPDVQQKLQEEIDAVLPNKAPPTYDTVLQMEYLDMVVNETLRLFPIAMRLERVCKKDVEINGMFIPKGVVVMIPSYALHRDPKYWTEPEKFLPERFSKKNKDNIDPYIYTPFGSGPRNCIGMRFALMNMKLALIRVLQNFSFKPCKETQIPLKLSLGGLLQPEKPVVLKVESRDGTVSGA
Sequence of Glucocorticoid receptor (Homo sapiens) (P04150 whole entry, looked up, the tested form may be a part): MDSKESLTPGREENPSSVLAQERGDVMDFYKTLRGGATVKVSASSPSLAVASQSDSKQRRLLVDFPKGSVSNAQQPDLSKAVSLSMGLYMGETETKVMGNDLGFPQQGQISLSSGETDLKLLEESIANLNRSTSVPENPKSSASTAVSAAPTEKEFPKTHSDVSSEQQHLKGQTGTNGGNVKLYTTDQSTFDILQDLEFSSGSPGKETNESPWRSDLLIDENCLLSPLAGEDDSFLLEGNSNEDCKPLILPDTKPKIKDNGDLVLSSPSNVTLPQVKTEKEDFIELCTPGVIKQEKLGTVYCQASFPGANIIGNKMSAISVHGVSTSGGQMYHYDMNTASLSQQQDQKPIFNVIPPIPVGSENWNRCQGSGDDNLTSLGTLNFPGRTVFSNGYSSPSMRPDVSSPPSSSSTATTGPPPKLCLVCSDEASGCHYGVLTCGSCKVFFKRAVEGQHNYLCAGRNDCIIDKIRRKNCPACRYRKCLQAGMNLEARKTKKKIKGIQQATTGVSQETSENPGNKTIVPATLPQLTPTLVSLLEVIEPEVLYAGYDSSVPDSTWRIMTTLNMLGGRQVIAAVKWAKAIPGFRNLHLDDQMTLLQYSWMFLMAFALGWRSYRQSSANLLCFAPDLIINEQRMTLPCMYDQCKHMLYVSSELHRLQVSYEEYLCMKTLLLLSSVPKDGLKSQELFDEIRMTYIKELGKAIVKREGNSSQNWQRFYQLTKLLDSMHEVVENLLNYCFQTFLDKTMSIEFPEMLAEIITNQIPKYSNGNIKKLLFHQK
Sequence of Ubiquitin carboxyl-terminal hydrolase 1 (Homo sapiens) (O94782 whole entry, looked up): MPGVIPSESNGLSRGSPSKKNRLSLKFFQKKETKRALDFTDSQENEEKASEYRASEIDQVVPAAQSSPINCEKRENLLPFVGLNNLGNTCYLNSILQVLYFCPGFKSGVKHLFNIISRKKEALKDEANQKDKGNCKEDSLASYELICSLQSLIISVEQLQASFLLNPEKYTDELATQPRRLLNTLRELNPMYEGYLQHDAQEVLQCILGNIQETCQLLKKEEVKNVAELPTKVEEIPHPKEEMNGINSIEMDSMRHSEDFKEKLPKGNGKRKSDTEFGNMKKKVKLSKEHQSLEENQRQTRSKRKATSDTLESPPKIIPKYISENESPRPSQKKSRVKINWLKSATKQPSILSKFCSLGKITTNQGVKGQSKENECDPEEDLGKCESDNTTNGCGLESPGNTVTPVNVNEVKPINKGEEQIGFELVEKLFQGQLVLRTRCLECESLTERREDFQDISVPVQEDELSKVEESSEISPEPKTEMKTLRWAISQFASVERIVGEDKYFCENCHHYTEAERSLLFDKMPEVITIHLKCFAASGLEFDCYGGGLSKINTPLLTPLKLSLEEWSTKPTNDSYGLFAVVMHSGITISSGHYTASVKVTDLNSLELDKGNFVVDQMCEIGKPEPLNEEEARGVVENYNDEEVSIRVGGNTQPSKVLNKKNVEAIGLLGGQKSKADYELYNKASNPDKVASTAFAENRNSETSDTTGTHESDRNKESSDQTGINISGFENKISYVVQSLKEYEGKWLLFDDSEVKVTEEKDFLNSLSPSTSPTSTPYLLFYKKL
Sequence of 3',5'-cyclic-AMP phosphodiesterase 4B (Homo sapiens) (Q07343 whole entry, looked up): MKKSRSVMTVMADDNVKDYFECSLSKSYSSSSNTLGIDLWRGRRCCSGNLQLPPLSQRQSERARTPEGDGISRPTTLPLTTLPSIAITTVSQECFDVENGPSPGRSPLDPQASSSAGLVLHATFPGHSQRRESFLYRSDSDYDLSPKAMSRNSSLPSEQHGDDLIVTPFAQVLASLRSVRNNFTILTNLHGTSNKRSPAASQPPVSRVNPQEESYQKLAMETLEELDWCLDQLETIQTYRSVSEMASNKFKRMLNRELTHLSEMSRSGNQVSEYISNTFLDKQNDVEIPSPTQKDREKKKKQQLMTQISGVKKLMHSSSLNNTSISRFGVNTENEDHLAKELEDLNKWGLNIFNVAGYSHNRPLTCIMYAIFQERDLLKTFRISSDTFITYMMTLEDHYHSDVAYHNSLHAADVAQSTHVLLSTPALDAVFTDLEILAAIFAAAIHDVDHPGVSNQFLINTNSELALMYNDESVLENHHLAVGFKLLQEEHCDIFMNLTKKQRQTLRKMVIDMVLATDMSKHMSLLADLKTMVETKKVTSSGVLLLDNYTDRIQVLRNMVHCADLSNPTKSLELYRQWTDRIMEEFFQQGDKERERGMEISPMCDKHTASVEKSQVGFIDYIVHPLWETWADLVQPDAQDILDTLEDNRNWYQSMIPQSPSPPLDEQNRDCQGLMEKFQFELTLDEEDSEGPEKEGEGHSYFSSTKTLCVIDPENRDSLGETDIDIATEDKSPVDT

Regarding `Cc1ccccc1-c1nc(N2CCOCC2)c2ccccc2n1`, the Potency in [1] was > 11.4 µM (inactive); in [3], 2 µM (active); in assay [6] it was > 46 µM (inactive); in assay [7], > 46 µM (inactive); in assay [12], 15.8 µM (active); in [13], 15.8 µM (active). The Potency is 12.6 µM (active) in assay [14] and 28.2 µM (active) in assay [15]. The activity change, negative = inhibition in [2] was 4.71% (inactive); in assay [4], -2.19% (inactive); in assay [11] it was 6.43% (inactive). Besides, in assay [5], the activity, negative = inhibition was 4.23% (inactive). In addition, the Potency result in assay [8] and in assay [9] was “inactive” in each case. The activation in assay [10] is 11% (inactive). The max response amounted to 31.7% in assay [11] (setting [18]) and 38.9% in assay [11] (setting [19]).

Take `CN1CCN(c2ncc3nc(-c4ccc(Cl)cc4)c(=O)n(Cc4ccc(F)cc4)c3n2)CC1`: the Potency was > 11.4 µM (inactive) in [1]; 31.6 µM (active) in assay [3]; > 9.22 µM (inactive) in assay [6]; > 46 µM (inactive) in assay [7]; 15.8 µM (active) in assay [9]. For the same molecule, the Potency entry in [16], in [17], in assay [12], in [13], in assay [14] and in [15] was “inactive” throughout. The activity change, negative = inhibition in assay [11] is -1.37% (inactive). For the same molecule, the max response in [11] (setting [18]) was found to be 15.9%; in assay [11] (setting [19]), 10.5%.

Regarding `COc1cccc(Cn2c(=O)c(-c3ccccc3)nc3cnc(N4CCN(C)CC4)nc32)c1`, the Potency in assay [1] is > 11.4 µM (inactive); in [6], > 9.22 µM (inactive); in [7], > 46 µM (inactive); in assay [10] it was 3.16 µM (active). Further, the Potency entry in assay [3], in [16], in [9], in [12], in assay [13] and in [14] was “inactive” each time. Moreover, the Potency result in assay [15] is “inactive”. In addition, the activity change, negative = inhibition in assay [11] is -6.14% (inactive). In addition, the max response in [11] (setting [18]) is 6.94%; in assay [11] (setting [19]), -0.577%.
